Results published in publication PMC11062922 (Nature Chemical Biology, 2023).
Read-outs that look alike come from different tables or passages of the source.

Assays:
Details in all cases: read-out: apparent Kd, n = 1
CLK4 = system: CLK4
FER = system: FER
FLT4 = system: FLT4
[1] = compound concentrations:100 nM and 1000 nM (sheet 'Lestaurtinib' of Supplementary Table 1),run:Lestaurtinib_02795_R1,Plate:MR022
[2] = compound concentrations:100 nM and 1000 nM (sheet 'Lestaurtinib' of Supplementary Table 1),run:Lestaurtinib_02795_R2,Plate:MR022
[3] = compound concentrations:100 nM and 1000 nM (sheet 'Lestaurtinib' of Supplementary Table 1),run:Lestaurtinib_02802_R2,Plate:MR029
[4] = compound concentrations:100 nM and 1000 nM (sheet 'Lestaurtinib' of Supplementary Table 1),run:Lestaurtinib_02802_R3,Plate:MR029
[5] = compound concentrations:100 nM and 1000 nM (sheet 'Lestaurtinib' of Supplementary Table 1),run:Lestaurtinib_03172_R3,Plate:MR031
[6] = compound concentrations:100 nM and 1000 nM (sheet 'Lestaurtinib' of Supplementary Table 1),run:Lestaurtinib_03252_R2,Plate:MR032
[7] = compound concentrations:100 nM and 1000 nM (sheet 'Lestaurtinib' of Supplementary Table 1),run:Lestaurtinib_03260_R1,Plate:MR033
[8] = compound concentrations:100 nM and 1000 nM (sheet 'Lestaurtinib' of Supplementary Table 1),run:Lestaurtinib_03260_R2,Plate:MR033
[9] = compound concentrations:100 nM and 1000 nM (sheet 'Lestaurtinib' of Supplementary Table 1),run:Lestaurtinib_03260_R3,Plate:MR033
[10] = compound concentrations:100 nM and 1000 nM (sheet 'Lestaurtinib' of Supplementary Table 1),run:Lestaurtinib_02339_R1,Plate:MR001
[11] = compound concentrations:100 nM and 1000 nM (sheet 'Lestaurtinib' of Supplementary Table 1),run:Lestaurtinib_02339_R2,Plate:MR001
[12] = compound concentrations:100 nM and 1000 nM (sheet 'Lestaurtinib' of Supplementary Table 1),run:Lestaurtinib_02364_R2,Plate:MR002

Q: Lestaurtinib was tested. Which potency estimated from few doses (CLK4; compound concentrations:100 nM and 1000 nM (sheet 'Lestaurtinib' of Supplementary Table 1),run:Lestaurtinib_02768_R3,Plate:MR028) did it give?
A: 50.7 nM

Q: And the potency estimated from few doses (CLK4; [1])?
A: 63.3 nM

Q: And the potency estimated from few doses (CLK4; [2])?
A: 42.4 nM

Q: And the potency estimated from few doses (CLK4; [3])?
A: 62.9 nM

Q: What about the potency estimated from few doses (CLK4; [4]) of the same substance?
A: 42.9 nM

Q: What about the potency estimated from few doses (CLK4; compound concentrations:100 nM and 1000 nM (sheet 'Lestaurtinib' of Supplementary Table 1),run:Lestaurtinib_02896_R1,Plate:MR030) of the same substance?
A: 45.2 nM

Q: What about the potency estimated from few doses (CLK4; compound concentrations:100 nM and 1000 nM (sheet 'Lestaurtinib' of Supplementary Table 1),run:Lestaurtinib_02896_R2,Plate:MR030) of the same substance?
A: 44.9 nM

Q: And the potency estimated from few doses (CLK4; [5])?
A: 82.5 nM

Q: What about the potency estimated from few doses (CLK4; [6]) of the same substance?
A: 38.7 nM

Q: What about the potency estimated from few doses (CLK4; [7]) of the same substance?
A: 95 nM

Q: What about the potency estimated from few doses (CLK4; [8]) of the same substance?
A: 130 nM

Q: And the potency estimated from few doses (CLK4; [9])?
A: 60.5 nM

Q: And the potency estimated from few doses (FER; [10])?
A: 361 nM

Q: What about the potency estimated from few doses (FER; [11]) of the same substance?
A: 254 nM

Q: And the potency estimated from few doses (FER; compound concentrations:100 nM and 1000 nM (sheet 'Lestaurtinib' of Supplementary Table 1),run:Lestaurtinib_02339_R3,Plate:MR001)?
A: 336 nM

Q: What about the potency estimated from few doses (FER; compound concentrations:100 nM and 1000 nM (sheet 'Lestaurtinib' of Supplementary Table 1),run:Lestaurtinib_02364_R1,Plate:MR002) of the same substance?
A: 298 nM

Q: What about the potency estimated from few doses (FER; [12]) of the same substance?
A: 396 nM

Q: What about the potency estimated from few doses (FER; compound concentrations:100 nM and 1000 nM (sheet 'Lestaurtinib' of Supplementary Table 1),run:Lestaurtinib_02367_R1,Plate:MR003) of the same substance?
A: 327 nM

Q: And the potency estimated from few doses (FER; compound concentrations:100 nM and 1000 nM (sheet 'Lestaurtinib' of Supplementary Table 1),run:Lestaurtinib_02367_R2,Plate:MR003)?
A: 319 nM

Q: And the potency estimated from few doses (FER; compound concentrations:100 nM and 1000 nM (sheet 'Lestaurtinib' of Supplementary Table 1),run:Lestaurtinib_02367_R3,Plate:MR003)?
A: 310 nM

Q: What about the potency estimated from few doses (FER; compound concentrations:100 nM and 1000 nM (sheet 'Lestaurtinib' of Supplementary Table 1),run:Lestaurtinib_02381_R1,Plate:MR004) of the same substance?
A: 385 nM

Q: And the potency estimated from few doses (FER; compound concentrations:100 nM and 1000 nM (sheet 'Lestaurtinib' of Supplementary Table 1),run:Lestaurtinib_02381_R2,Plate:MR004)?
A: 362 nM

Q: And the potency estimated from few doses (FER; compound concentrations:100 nM and 1000 nM (sheet 'Lestaurtinib' of Supplementary Table 1),run:Lestaurtinib_02381_R3,Plate:MR004)?
A: 336 nM

Q: And the potency estimated from few doses (FER; compound concentrations:100 nM and 1000 nM (sheet 'Lestaurtinib' of Supplementary Table 1),run:Lestaurtinib_02407_R3,Plate:MR005)?
A: 459 nM

Q: What about the potency estimated from few doses (FER; compound concentrations:100 nM and 1000 nM (sheet 'Lestaurtinib' of Supplementary Table 1),run:Lestaurtinib_02422_R3,Plate:MR006) of the same substance?
A: 307 nM

Q: What about the potency estimated from few doses (FER; compound concentrations:100 nM and 1000 nM (sheet 'Lestaurtinib' of Supplementary Table 1),run:Lestaurtinib_02437_R2,Plate:MR007) of the same substance?
A: 347 nM

Q: And the potency estimated from few doses (FER; compound concentrations:100 nM and 1000 nM (sheet 'Lestaurtinib' of Supplementary Table 1),run:Lestaurtinib_02437_R3,Plate:MR007)?
A: 30.6 nM

Q: And the potency estimated from few doses (FER; compound concentrations:100 nM and 1000 nM (sheet 'Lestaurtinib' of Supplementary Table 1),run:Lestaurtinib_02438_R1,Plate:MR008)?
A: 352 nM

Q: And the potency estimated from few doses (FER; compound concentrations:100 nM and 1000 nM (sheet 'Lestaurtinib' of Supplementary Table 1),run:Lestaurtinib_02438_R2,Plate:MR008)?
A: 345 nM

Q: And the potency estimated from few doses (FER; compound concentrations:100 nM and 1000 nM (sheet 'Lestaurtinib' of Supplementary Table 1),run:Lestaurtinib_02438_R3,Plate:MR008)?
A: 356 nM

Q: And the potency estimated from few doses (FER; compound concentrations:100 nM and 1000 nM (sheet 'Lestaurtinib' of Supplementary Table 1),run:Lestaurtinib_02443_R1,Plate:MR009)?
A: 347 nM

Q: And the potency estimated from few doses (FER; compound concentrations:100 nM and 1000 nM (sheet 'Lestaurtinib' of Supplementary Table 1),run:Lestaurtinib_02443_R2,Plate:MR009)?
A: 358 nM

Q: What about the potency estimated from few doses (FER; compound concentrations:100 nM and 1000 nM (sheet 'Lestaurtinib' of Supplementary Table 1),run:Lestaurtinib_02473_R2,Plate:MR010) of the same substance?
A: 343 nM

Q: And the potency estimated from few doses (FER; compound concentrations:100 nM and 1000 nM (sheet 'Lestaurtinib' of Supplementary Table 1),run:Lestaurtinib_02482_R1,Plate:MR011)?
A: 406 nM

Q: What about the potency estimated from few doses (FER; compound concentrations:100 nM and 1000 nM (sheet 'Lestaurtinib' of Supplementary Table 1),run:Lestaurtinib_02482_R2,Plate:MR011) of the same substance?
A: 336 nM

Q: What about the potency estimated from few doses (FER; compound concentrations:100 nM and 1000 nM (sheet 'Lestaurtinib' of Supplementary Table 1),run:Lestaurtinib_02487_R1,Plate:MR012) of the same substance?
A: 221 nM

Q: What about the potency estimated from few doses (FER; compound concentrations:100 nM and 1000 nM (sheet 'Lestaurtinib' of Supplementary Table 1),run:Lestaurtinib_02496_R1,Plate:MR013) of the same substance?
A: 306 nM

Q: And the potency estimated from few doses (FER; compound concentrations:100 nM and 1000 nM (sheet 'Lestaurtinib' of Supplementary Table 1),run:Lestaurtinib_02566_R1,Plate:MR014)?
A: 269 nM

Q: What about the potency estimated from few doses (FER; compound concentrations:100 nM and 1000 nM (sheet 'Lestaurtinib' of Supplementary Table 1),run:Lestaurtinib_02572_R2,Plate:MR015) of the same substance?
A: 259 nM

Q: And the potency estimated from few doses (FER; compound concentrations:100 nM and 1000 nM (sheet 'Lestaurtinib' of Supplementary Table 1),run:Lestaurtinib_02572_R3,Plate:MR015)?
A: 447 nM

Q: What about the potency estimated from few doses (FER; compound concentrations:100 nM and 1000 nM (sheet 'Lestaurtinib' of Supplementary Table 1),run:Lestaurtinib_02584_R1,Plate:MR017) of the same substance?
A: 332 nM

Q: What about the potency estimated from few doses (FER; compound concentrations:100 nM and 1000 nM (sheet 'Lestaurtinib' of Supplementary Table 1),run:Lestaurtinib_02584_R3,Plate:MR017) of the same substance?
A: 351 nM

Q: And the potency estimated from few doses (FER; compound concentrations:100 nM and 1000 nM (sheet 'Lestaurtinib' of Supplementary Table 1),run:Lestaurtinib_02601_R2,Plate:MR018)?
A: 394 nM

Q: What about the potency estimated from few doses (FER; compound concentrations:100 nM and 1000 nM (sheet 'Lestaurtinib' of Supplementary Table 1),run:Lestaurtinib_02601_R3,Plate:MR018) of the same substance?
A: 42.4 nM

Q: What about the potency estimated from few doses (FER; compound concentrations:100 nM and 1000 nM (sheet 'Lestaurtinib' of Supplementary Table 1),run:Lestaurtinib_02606_R2,Plate:MR019) of the same substance?
A: 83.6 nM

Q: And the potency estimated from few doses (FER; compound concentrations:100 nM and 1000 nM (sheet 'Lestaurtinib' of Supplementary Table 1),run:Lestaurtinib_02606_R3,Plate:MR019)?
A: 355 nM

Q: What about the potency estimated from few doses (FER; compound concentrations:100 nM and 1000 nM (sheet 'Lestaurtinib' of Supplementary Table 1),run:Lestaurtinib_02624_R3,Plate:MR020) of the same substance?
A: 365 nM

Q: What about the potency estimated from few doses (FER; compound concentrations:100 nM and 1000 nM (sheet 'Lestaurtinib' of Supplementary Table 1),run:Lestaurtinib_02724_R2,Plate:MR021) of the same substance?
A: 436 nM

Q: And the potency estimated from few doses (FER; compound concentrations:100 nM and 1000 nM (sheet 'Lestaurtinib' of Supplementary Table 1),run:Lestaurtinib_02748_R1,Plate:MR024)?
A: 268 nM

Q: What about the potency estimated from few doses (FER; compound concentrations:100 nM and 1000 nM (sheet 'Lestaurtinib' of Supplementary Table 1),run:Lestaurtinib_02748_R3,Plate:MR024) of the same substance?
A: 278 nM

Q: And the potency estimated from few doses (FER; compound concentrations:100 nM and 1000 nM (sheet 'Lestaurtinib' of Supplementary Table 1),run:Lestaurtinib_02752_R1,Plate:MR025)?
A: 356 nM

Q: What about the potency estimated from few doses (FER; compound concentrations:100 nM and 1000 nM (sheet 'Lestaurtinib' of Supplementary Table 1),run:Lestaurtinib_02752_R2,Plate:MR025) of the same substance?
A: 297 nM

Q: And the potency estimated from few doses (FER; compound concentrations:100 nM and 1000 nM (sheet 'Lestaurtinib' of Supplementary Table 1),run:Lestaurtinib_02752_R3,Plate:MR025)?
A: 327 nM

Q: And the potency estimated from few doses (FER; compound concentrations:100 nM and 1000 nM (sheet 'Lestaurtinib' of Supplementary Table 1),run:Lestaurtinib_02765_R1,Plate:MR026)?
A: 564 nM

Q: And the potency estimated from few doses (FER; compound concentrations:100 nM and 1000 nM (sheet 'Lestaurtinib' of Supplementary Table 1),run:Lestaurtinib_02765_R2,Plate:MR026)?
A: 481 nM

Q: What about the potency estimated from few doses (FER; compound concentrations:100 nM and 1000 nM (sheet 'Lestaurtinib' of Supplementary Table 1),run:Lestaurtinib_02765_R3,Plate:MR026) of the same substance?
A: 549 nM

Q: What about the potency estimated from few doses (FER; compound concentrations:100 nM and 1000 nM (sheet 'Lestaurtinib' of Supplementary Table 1),run:Lestaurtinib_02766_R1,Plate:MR027) of the same substance?
A: 277 nM

Q: And the potency estimated from few doses (FER; compound concentrations:100 nM and 1000 nM (sheet 'Lestaurtinib' of Supplementary Table 1),run:Lestaurtinib_02766_R2,Plate:MR027)?
A: 25.3 nM

Q: What about the potency estimated from few doses (FER; compound concentrations:100 nM and 1000 nM (sheet 'Lestaurtinib' of Supplementary Table 1),run:Lestaurtinib_02766_R3,Plate:MR027) of the same substance?
A: 321 nM

Q: And the potency estimated from few doses (FER; [1])?
A: 454 nM

Q: What about the potency estimated from few doses (FER; [2]) of the same substance?
A: 356 nM

Q: What about the potency estimated from few doses (FER; compound concentrations:100 nM and 1000 nM (sheet 'Lestaurtinib' of Supplementary Table 1),run:Lestaurtinib_02795_R3,Plate:MR022) of the same substance?
A: 372 nM

Q: And the potency estimated from few doses (FER; [3])?
A: 296 nM

Q: And the potency estimated from few doses (FER; [4])?
A: 12.4 nM

Q: And the potency estimated from few doses (FER; compound concentrations:100 nM and 1000 nM (sheet 'Lestaurtinib' of Supplementary Table 1),run:Lestaurtinib_03172_R2,Plate:MR031)?
A: 386 nM

Q: And the potency estimated from few doses (FER; [5])?
A: 315 nM

Q: What about the potency estimated from few doses (FER; [6]) of the same substance?
A: 25 nM

Q: And the potency estimated from few doses (FER; [7])?
A: 469 nM

Q: What about the potency estimated from few doses (FER; [8]) of the same substance?
A: 487 nM

Q: And the potency estimated from few doses (FER; [9])?
A: 351 nM

Q: What about the potency estimated from few doses (FLT4; [10]) of the same substance?
A: 345 nM

Q: What about the potency estimated from few doses (FLT4; [11]) of the same substance?
A: 300 nM

Q: What about the potency estimated from few doses (FLT4; [12]) of the same substance?
A: 289 nM
